According to ChEMBL document CHEMBL3433997, “St. Jude Leishmania screening dataset” (2016):

Target: Hexose transporter 1 (Plasmodium falciparum) (UniProt O97467)
Assay: ST_JUDE_LEISH: Cytotoxicity at 2uM final concentration against transgenic Leishmania Mexicana promastigotes LmPfHT that are glucose transport deficient and complemented with the Plasmodium falciparum hexose transporter. Activity is measured by DNA content using SYBR green in vitro
Assay type: functional

| SMILES | inhibition [%] |
| --- | --- |
| O=C(Nc1ccc(OC2CCN(Cc3ccsc3)C2)c(Cl)c1)c1ccc2ncccc2c1 (centres undefined) | 0.74 |
| C[C@@H](NC(=O)NC(CCN1CCC2(CC1)CN(S(C)(=O)=O)c1ccccc12)c1ccc(Cl)c(Cl)c1)c1ccccc1 (some centres undefined) | 4.43 |
| CCCCC(=O)Nc1cc(=O)[nH]c2nc(-c3ccc(Cl)cc3)nn12 | 3.54 |
| CC1CN(Cc2cccc(F)c2)CCN1c1ccc(NC(=O)c2cccs2)cc1 (centres undefined) | -1.57 |
| Cc1nc(C)c(-c2ccc(Oc3ccc(OC(F)(F)F)cc3)cc2)c(OC(=O)c2ccccc2)c1Cl | 3.78 |
| CC(CN1CCN(C)CC1)C(=O)Nc1cccc(-c2cccc(-c3nc4cc(F)ccc4[nH]3)c2)c1 (centres undefined) | 5.83 |
| O=C(NCCCCN1CC=C(c2ccc3c(c2OCc2ccccc2)CCCC3)CC1)c1ccc(-c2ccc(C(F)(F)F)cc2)cc1 | -1.29 |
| CN1CCN(c2cc(NC(=O)Nc3ccc(-c4ccncc4)c(Cl)c3)ccc2Br)CC1 | 8.89 |
| COc1ccccc1N1CCN(CCCCNC(=O)c2ccc(NC(=O)c3ccc4ccccc4c3)cc2)CC1 | 1.01 |
| Cc1cc(NCCC(=O)NCCOc2ccccc2)nc(NCCc2ccc(F)cc2)n1 | 0.98 |
| CC(Sc1nc2sccc2c(=O)n1C)C(=O)Nc1ccc2c(c1)OCO2 (centres undefined) | 5.47 |
| O=C(Cc1ccccc1)NC(CCN1CCC(NC(=O)c2ccc(Cl)cc2)CC1)c1ccc(Cl)c(Cl)c1 (centres undefined) | 0.27 |
| O=C(Cc1cccnc1)Nc1cccc(-c2cccc(-c3nc4cc(C(F)(F)F)ccc4[nH]3)c2)c1 | 1.57 |
| O=S(=O)(ON=C1CCc2ccccc21)c1ccc(Cl)cc1 | -0.07 |
